Measurements taken from PubChem BioAssay.
Values without a mark were called inactive. Calls of active or inactive are those of the source.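 The calls were made as follows: active = mean inhibition over 43.08%, the solvent-only control mean plus 3 SD; inactive = the rest.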

Target: Nuclear receptor coactivator 3 (Homo sapiens) (UniProt Q9Y6Q9)
Test: NCOA3 GAL4-fusion reporter inhibition – cell-based, luminescence, quadruplicate, confirmation (AID 588792);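 also: 0% = DMSO treated cells and 100% = gossypol at 36 µM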
Details: HEK293 GAL4-SRC3 luciferase reporter, at 3.6 µM, stronger effect = higher value

Sequence of Nuclear receptor coactivator 3 (Homo sapiens) (Q9Y6Q9 whole entry, looked up, the tested form may be a part): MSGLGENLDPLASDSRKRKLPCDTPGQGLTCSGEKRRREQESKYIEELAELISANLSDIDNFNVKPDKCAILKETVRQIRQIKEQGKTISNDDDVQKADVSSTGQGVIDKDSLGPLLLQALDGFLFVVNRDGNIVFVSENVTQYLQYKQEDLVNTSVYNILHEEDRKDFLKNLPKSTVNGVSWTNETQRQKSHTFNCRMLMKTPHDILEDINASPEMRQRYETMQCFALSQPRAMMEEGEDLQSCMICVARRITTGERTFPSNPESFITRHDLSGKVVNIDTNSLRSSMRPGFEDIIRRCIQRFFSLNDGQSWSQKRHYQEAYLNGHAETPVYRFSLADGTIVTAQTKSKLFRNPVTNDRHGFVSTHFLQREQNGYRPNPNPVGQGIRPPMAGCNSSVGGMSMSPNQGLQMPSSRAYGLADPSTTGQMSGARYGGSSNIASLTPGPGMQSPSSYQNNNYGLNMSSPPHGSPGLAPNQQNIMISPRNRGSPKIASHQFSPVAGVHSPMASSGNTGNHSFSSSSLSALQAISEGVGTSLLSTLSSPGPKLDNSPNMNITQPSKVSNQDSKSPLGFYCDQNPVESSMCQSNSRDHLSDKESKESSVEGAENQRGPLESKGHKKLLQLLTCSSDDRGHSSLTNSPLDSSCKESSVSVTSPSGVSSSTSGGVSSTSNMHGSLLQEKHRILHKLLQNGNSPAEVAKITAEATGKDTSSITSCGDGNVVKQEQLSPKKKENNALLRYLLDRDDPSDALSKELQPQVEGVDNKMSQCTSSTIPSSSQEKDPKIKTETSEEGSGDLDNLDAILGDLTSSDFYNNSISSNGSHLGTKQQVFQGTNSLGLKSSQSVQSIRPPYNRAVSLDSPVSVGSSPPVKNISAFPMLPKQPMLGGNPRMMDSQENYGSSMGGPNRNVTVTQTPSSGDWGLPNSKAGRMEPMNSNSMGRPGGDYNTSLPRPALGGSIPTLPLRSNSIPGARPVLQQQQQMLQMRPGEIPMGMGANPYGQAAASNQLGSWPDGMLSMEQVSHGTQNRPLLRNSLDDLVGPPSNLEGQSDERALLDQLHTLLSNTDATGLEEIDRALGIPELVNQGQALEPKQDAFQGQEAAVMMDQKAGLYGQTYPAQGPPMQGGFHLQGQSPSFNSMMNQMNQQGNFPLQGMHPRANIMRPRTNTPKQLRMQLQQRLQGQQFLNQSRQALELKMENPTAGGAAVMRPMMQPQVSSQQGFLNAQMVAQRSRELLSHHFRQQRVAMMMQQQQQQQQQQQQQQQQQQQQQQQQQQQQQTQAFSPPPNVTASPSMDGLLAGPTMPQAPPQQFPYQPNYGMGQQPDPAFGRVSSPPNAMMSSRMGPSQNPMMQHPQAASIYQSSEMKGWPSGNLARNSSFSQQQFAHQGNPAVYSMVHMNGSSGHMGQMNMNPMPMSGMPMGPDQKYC

Q: For O=C1C=CC(=C(c2ccc(O)cc2)c2ccc(O)cc2)C=C1, which inhibition is on record?
A: The inhibition was 71.2% (active).

Q: How did the inhibition turn out when CC1=C(C(=O)OCc2ccc3c(c2)OCO3)C(c2cccc([N+](=O)[O-])c2)NC(=O)N1 (stereo not given) was run?
A: Its inhibition is 64.6% (active).

Q: For COc1ccc(-c2cncnc2-c2ccc(OC)cc2O)cc1, which inhibition is on record?
A: Its inhibition is 58.9% (active).

Q: For C=CCN(CC=C)c1ncnc2[nH]ncc12, which inhibition is on record?
A: The inhibition was 71.4% (active).

Q: CCOc1ccc(/C=C2\SC(=S)N(CCCC(=O)NCCCN3CCOCC3)C2=O)cc1 was tested. Which inhibition did it give?
A: The inhibition was 29.9%.

Q: How did the inhibition turn out when O=C(N/N=C/c1cc(Br)ccc1O)C(c1ccncc1)N1CCOCC1 (stereo not given) was run?
A: The inhibition was 19.3%.

Q: CCOC(=O)c1cccc(NS(=O)(=O)c2ccc(NC(C)=O)cc2)c1 was tested. Which inhibition did it give?
A: The inhibition was 43.5% (active).

Q: O=C(NC1CCCCC1)C(c1cccnc1)N(C(=O)CCl)c1cccc(Cl)c1 (stereo not given) was tested. Which inhibition did it give?
A: The inhibition was 61.6% (active).

Q: Cc1[nH]ccc2c1[nH]c1cc(=O)ccc12 was tested. Which inhibition did it give?
A: Its inhibition is 56% (active).

Q: Which inhibition does the source give for Oc1ccc(Nc2ncnc3scc(-c4ccccc4)c23)cc1 here?
A: The inhibition was 38.6%.

Q: How did the inhibition turn out when CC(C)c1ccc(/C=C2\SC(=S)N(CCC(=O)N3CCCCC3CCO)C2=O)cc1 (stereo not given) was run?
A: The inhibition was 23.5%.

Q: How did the inhibition turn out when COc1ccc(C(=O)C(CN2CCOCC2)c2ccccc2)cc1 (stereo not given) was run?
A: Its inhibition is 1.7%.

Q: For Cc1ccc(C)c(N2CCN(C(=O)CCS(=O)(=O)c3ccc4c(c3)NC(=O)CO4)CC2)c1, which inhibition is on record?
A: Its inhibition is -1.43%.

Q: CS(=O)(=O)Nc1ccc(-c2cnc3cccnn23)cc1 was tested. Which inhibition did it give?
A: Its inhibition is 67.9% (active).

Q: For Brc1ccc2ncnc(NCc3cccnc3)c2c1, which inhibition is on record?
A: Its inhibition is 70.6% (active).

Q: How did the inhibition turn out when NC(=O)c1sc2nc3c(c(-c4cccs4)c2c1N)CCCCC3 was run?
A: Its inhibition is 83.3% (active).

Q: For COc1ccc(-c2cn[nH]c2-c2ccc(OC)cc2O)cc1, which inhibition is on record?
A: Its inhibition is 54.6% (active).

Q: With CCOc1cc(CNc2ccc3c(c2)OCCO3)cc(Br)c1OCC as the molecule, how does the inhibition read?
A: Its inhibition is 25.4%.

Q: How did the inhibition turn out when C=C1C(=O)OC2CC1C(O)CC(C)=CCCC(C)=CC(O)CC2C (stereo not given) was run?
A: The inhibition was 22.9%.

Q: CCCC(=O)N1CCN(c2ccc(NC(=O)c3cc4ccccc4o3)cc2Cl)CC1 was tested. Which inhibition did it give?
A: The inhibition was -3.22%.

Q: Cn1nc(C(F)(F)F)c(C#N)c1N1CCN(c2ccc(F)cc2)CC1 was tested. Which inhibition did it give?
A: The inhibition was 36.7%.

Q: How did the inhibition turn out when c1csc(C2=Nn3c(nnc3-c3ccncc3)SC2)c1 was run?
A: Its inhibition is 72.9% (active).

Q: With Cc1ccc(S(=O)(=O)c2ccc([N+](=O)[O-])cn2)cc1 as the molecule, how does the inhibition read?
A: Its inhibition is 25.7%.

Q: Cc1ccc(/C=C2\SC(=S)N(CCCC(=O)NC3CCCC3)C2=O)cc1 was tested. Which inhibition did it give?
A: The inhibition was 55.2% (active).

Q: How did the inhibition turn out when CN(C)C=Nc1ncc2c3ccccc3n(CCN(C)C)c2c1C#N was run?
A: Its inhibition is 48.6% (active).

Q: Cc1nc2c(-c3ccc(Cl)cc3)cnn2c(N)c1-c1ccc(F)cc1 was tested. Which inhibition did it give?
A: Its inhibition is 38%.

Q: Which inhibition does the source give for CCn1c2ccccc2c2cnc(N=CN(C)C)c(C#N)c21 here?
A: The inhibition was 32%.

Q: Cc1c(/C(O)=C2/C(=O)C(=O)N(CCN3CCOCC3)C2c2ccco2)cnn1-c1ccccc1 (stereo not given) was tested. Which inhibition did it give?
A: The inhibition was 23.3%.

Q: With COc1ccc(Nc2ccnc3ccccc23)cc1 as the molecule, how does the inhibition read?
A: Its inhibition is 41.8%.

Q: Cc1nn(C(C)(C)C)c(C)c1/C=N/OC(=O)Nc1ccc(Cl)c(Cl)c1 was tested. Which inhibition did it give?
A: The inhibition was 20.2%.

Q: For COc1cc2ccccc2ccc1=NO, which inhibition is on record?
A: The inhibition was 60.1% (active).

Q: With Clc1ccccc1C1=Nn2c(nnc2-c2ccncc2)SC1 as the molecule, how does the inhibition read?
A: The inhibition was 78.3% (active).

Q: C=CCn1c(C)cc(C2=NNC(=NC(C)(C)C)SC2)c1C was tested. Which inhibition did it give?
A: Its inhibition is 28.8%.

Q: With Cc1ccc2occ(/C=N/NC(=O)[C@@H](N)Cc3ccccc3)c(=O)c2c1 as the molecule, how does the inhibition read?
A: Its inhibition is 37.9%.

Q: For CCOC(=O)c1cccc2c1-c1ccccc1/C2=N/O, which inhibition is on record?
A: The inhibition was 39.8%.

Q: CCc1ccc(/C=C2\SC(=S)N(CCCC(=O)NCCCN3CCOCC3)C2=O)cc1 was tested. Which inhibition did it give?
A: Its inhibition is 42.4%.

Q: With CCn1c(Oc2ccccc2C)nc2c1c(=O)n(C)c(=O)n2C as the molecule, how does the inhibition read?
A: Its inhibition is 51.9% (active).

Q: For C(=N\Nc1ccc2ccccc2n1)/c1ccc2c(c1)OCCO2, which inhibition is on record?
A: The inhibition was 34.6%.

Q: Which inhibition does the source give for O=C(O)C1CC=CCC1C(=O)Nc1ccc2c(c1)OCCO2 (stereo not given) here?
A: The inhibition was -15.8%.

Q: How did the inhibition turn out when CC1=C(C(=O)OCc2ccc3c(c2)OCO3)C(c2ccc(Cl)cc2)NC(=O)N1 (stereo not given) was run?
A: The inhibition was 86% (active).
